Compounds with a hit are over-represented: about 5.8% of the library has one in this group of screens.
TRPV1 PAM: enhances activation of the human vanilloid receptor TRPV1 | TRPV1-expressing cells, Fluo-8 calcium influx, capsaicin EC20 potentiation | potentiation, % at 8.33 µM | 320,000 tested, 0.02% active | AID 540277; in the data active means potentiation above about 80%; inconclusive means between about 30% and that limit; further: 0% is about no effect
Target sequence (Q8NER1 whole entry, looked up): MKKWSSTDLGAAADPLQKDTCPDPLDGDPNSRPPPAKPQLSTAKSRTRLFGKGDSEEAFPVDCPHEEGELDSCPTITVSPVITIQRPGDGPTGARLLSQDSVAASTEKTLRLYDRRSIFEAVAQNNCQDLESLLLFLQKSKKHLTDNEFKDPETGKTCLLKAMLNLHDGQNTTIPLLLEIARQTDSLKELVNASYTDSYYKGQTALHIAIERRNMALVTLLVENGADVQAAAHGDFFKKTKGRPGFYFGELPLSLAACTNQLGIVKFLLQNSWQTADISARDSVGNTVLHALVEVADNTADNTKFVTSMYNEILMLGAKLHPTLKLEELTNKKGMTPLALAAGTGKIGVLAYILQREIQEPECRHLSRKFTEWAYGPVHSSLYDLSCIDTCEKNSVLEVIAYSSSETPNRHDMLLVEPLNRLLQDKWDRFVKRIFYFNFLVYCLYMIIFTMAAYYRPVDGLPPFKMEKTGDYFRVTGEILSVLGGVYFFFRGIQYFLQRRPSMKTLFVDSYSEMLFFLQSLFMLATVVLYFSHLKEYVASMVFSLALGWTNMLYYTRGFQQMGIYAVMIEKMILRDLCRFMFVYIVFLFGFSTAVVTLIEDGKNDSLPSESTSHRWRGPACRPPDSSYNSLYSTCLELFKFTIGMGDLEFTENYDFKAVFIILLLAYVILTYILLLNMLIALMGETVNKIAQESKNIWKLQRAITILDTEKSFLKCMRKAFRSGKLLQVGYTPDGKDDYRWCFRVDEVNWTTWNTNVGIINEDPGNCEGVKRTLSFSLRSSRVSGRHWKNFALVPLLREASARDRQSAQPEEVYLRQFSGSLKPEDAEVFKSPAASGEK
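Cells expressing TRPV1 were dye-loaded with Fluo-8 and read kinetically: 10 s baseline, 3 min after compound (agonist portion), then 2 min after EC20 capsaicin (allosteric enhancer portion). Calcium-bound dye fluorescence at 480/520 nm.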
uPA surface inh: blocks generation of uPA at the cell surface. AID 540303. cell surface uPA generation assay, qHTS. Potency, µM (doses to about 38.3 µM), for the others: top-dose activity change, negative = inhibition, usual class: inhibitors. 330,000 tested, 0.31% active; active means well fitted inhibition curve with a large enough effect; inconclusive means small, poorly fitted or top-dose-only effect; inactive means no such curve, though single readings can be large or run the other way; tested in mouse RAW 264.7 cells; further: potency means the concentration at half of the fitted maximal effect; on the % scale 0 is the no-effect control and ±100 the full control effect; nearly all actives have a fitted effect of over 55% in size
TRPV1 ag: human TRPV1 agonism. TRPV1-expressing cells, Fluo-8 calcium influx, agonist mode. activation, % at 8.33 µM. 320,000 tested, 0.19% active. AID 540275; in the data active means activation above about 80%; inconclusive means between about 30% and that limit; further: 0% is about no effect
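Cells expressing TRPV1 were dye-loaded with Fluo-8 and read kinetically: 10 s baseline, 3 min after compound (agonist portion), then 2 min after EC20 capsaicin (allosteric enhancer portion). Calcium-bound dye fluorescence at 480/520 nm.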
RORg inh: blocks mouse ROR gamma transcriptional activity; Potency, µM (titrated, usually from 53.6 µM), inactives show top-dose activity change, negative = inhibition, actives largely listed as inhibitors; Drosophila S2 Gal4-RORgamma UAS-luciferase reporter, 20 h; P51450; 310,000 tested, 5.4% active; further: potency means the concentration at half of the fitted maximal effect; on the % scale 0 is the no-effect control and ±100 the full control effect; nearly all actives have a fitted effect of over 60% in size
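Compounds are pin-transferred onto Drosophila Schneider cells expressing a copper-inducible Gal4–ROR gamma transactivation domain fusion. After 1 hr, copper sulfate is added to 700 uM final; luciferase is read 20 hr later.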
VP16 counter: Gal4-VP16 reporter inhibition counter-screen; Drosophila S2 Gal4-VP16 UAS-luciferase, luminescence, 20 h; Potency, µM (top dose mostly 53.6 µM), without a hit: at the highest dose activity, negative = inhibition, usual class: inhibitors; 310,000 tested, 3.5% active; AID 2546;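 further: Gal4-VP16 expression switched on by copper sulfate through the metallothionein promoter; potency means the concentration at half of the fitted maximal effect; on the % scale 0 is the no-effect control and ±100 the full control effect; nearly all actives have a fitted effect of over 50% in size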
Starred values were filed as active, the others as inactive; [ ] = dose if it differs, or a comment. Unless noted, the call rests on the fitted dose curve; in most records, active means well fitted curve in the direction sought with a large enough effect; inconclusive means small, poorly fitted or top-dose-only effect, or another doubt; inactive means no such curve, though single readings can be large; an effect the other way counts as inactive or inconclusive.

`CCN1CCN(C(c2cccs2)C(C)NC(=S)NC2CCCCC2)CC1` (stereo not drawn) gave TRPV1 PAM -2, uPA surface inh -2%, TRPV1 ag 6, RORg inh -44% and VP16 counter 3%.
C/C=C1\COC(C(=O)NCCN2CCOCC2)(C(F)(F)F)C=C1C=C(C)C (stereo not drawn) was read as RORg inh -30% and VP16 counter -14%.
Screening CCNC(=O)NC(=O)COC(=O)CCCc1nc2ccccc2s1 returned TRPV1 PAM -9, uPA surface inh 0%, TRPV1 ag -4, RORg inh -12% and VP16 counter 0%.
Screening Cc1ccccc1NC(=O)C(=Cc1ccc(C(=O)O)cc1)C(=O)Nc1ccccc1C returned TRPV1 PAM -8, uPA surface inh -11%, TRPV1 ag 9, RORg inh 7.9µM* and VP16 counter inconclusive.
For O=C(CNC(=O)c1ccc(Cl)cc1)c1ccc(Br)cc1 the results were TRPV1 PAM inconclusive, uPA surface inh 2%, TRPV1 ag -1, RORg inh 24% and VP16 counter 20%.
`CCc1nnc(NC(=O)c2ccc(S(=O)(=O)N3CCCC(C)C3)cc2)s1` (stereo not drawn) gave TRPV1 PAM -8, uPA surface inh 9%, TRPV1 ag 11, RORg inh 2% and VP16 counter 6%.
Screening O=C(CCCN1C(=O)/C(=C/c2ccccc2)SC1=S)NCCCn1ccnc1 returned TRPV1 PAM -3, uPA surface inh -26%, TRPV1 ag 2, RORg inh 5µM* and VP16 counter 4.5µM*.
Screening O=C(Nc1nc2ccccc2[nH]1)c1ccc(F)c(S(=O)(=O)N2CCOCC2)c1 returned TRPV1 PAM 3, uPA surface inh -2%, TRPV1 ag inconclusive, RORg inh 14µM* and VP16 counter inconclusive.
For Cc1cc(N2CCOCC2)n2ncc(-c3ccccc3)c2n1 the results were TRPV1 PAM 5, TRPV1 ag 6, RORg inh inconclusive and VP16 counter 13µM*.
For CCOC(=O)c1c(C)n(O)c2ccc(Cl)cc2c1=O the results were TRPV1 PAM -6, uPA surface inh 3%, TRPV1 ag 0, RORg inh inconclusive and VP16 counter 16µM*.
CCOC(=O)C1CCCN(c2nc3ccccc3nc2NS(=O)(=O)c2ccc(C)cc2)C1 (stereo not drawn) was read as TRPV1 PAM -2, uPA surface inh -15% and TRPV1 ag 11.
O=S(=O)(NC(=S)NC1CCCCC1)c1cccs1 was read as TRPV1 PAM 4, uPA surface inh -1%, TRPV1 ag -1, RORg inh 11µM* and VP16 counter -84%.
For COc1ccc(/C=N/NC(=O)Cc2cccs2)cc1 the results were TRPV1 PAM 14, uPA surface inh 13%, TRPV1 ag 5, RORg inh -3% and VP16 counter 10%.
O=C(CCS(=O)(=O)c1ccc(F)cc1)Nc1nc(-c2ccccn2)cs1 was read as TRPV1 PAM 12, uPA surface inh -6%, TRPV1 ag -3, RORg inh 10µM* and VP16 counter -22%.
Screening Cc1ccc(C)c(N2C(=O)CC(Cc3ccccc3)C2=O)c1 (stereo not drawn) returned TRPV1 PAM inconclusive, uPA surface inh 0%, TRPV1 ag 0, RORg inh 1% and VP16 counter -9%.
Screening CCCc1nc(SCC(=O)Nc2nnc(CC)s2)c2c(=O)n(C)c(=O)n(C)c2n1 returned TRPV1 PAM 7, uPA surface inh 5%, TRPV1 ag 3, RORg inh -21% and VP16 counter 5µM*.
CSc1nc(Sc2ccc(Cl)cc2)c2ccccc2n1 was read as TRPV1 PAM 3, uPA surface inh 3%, TRPV1 ag -1, RORg inh 16µM* and VP16 counter -11%.
c1ccc(CSCc2cn3ccccc3n2)cc1 was read as TRPV1 PAM -16, uPA surface inh -2%, TRPV1 ag 5, RORg inh 13µM* and VP16 counter -19%.
For O=C(COc1ccccc1)N/N=C/c1ccc([N+](=O)[O-])o1 the results were TRPV1 PAM 5, uPA surface inh inconclusive, TRPV1 ag -2, RORg inh 10µM* and VP16 counter 16µM*.
For CC1CCN(c2nc(-c3ccncc3)nc3ccccc23)CC1 the results were TRPV1 PAM -16, uPA surface inh 7%, TRPV1 ag 17, RORg inh 11µM* and VP16 counter inconclusive.
Screening CC(C)C[C@H](NC(=O)[C@H](CCCCN)NC(=O)[C@H](CCC(N)=O)NC(=O)[C@H](Cc1cnc[nH]1)NC(=O)[C@H](Cc1cnc[nH]1)NC(=O)[C@@H](N)C(C)C)C(=O)N[C@H](C(=O)N[C@@H](Cc1ccccc1)C(=O)N[C@@H](Cc1ccccc1)C(=O)N[C@@H](C)C(=O)N[C@@H](CCC(=O)O)C(=O)N[C@@H](CC(=O)O)C(=O)N[C@H](C(=O)NCC(=O)N[C@@H](CO)C(=O)N[C@@H](CC(N)=O)C(=O)N[C@@H](CCCCN)C(=O)O)C(C)C)C(C)C returned RORg inh 2% and VP16 counter -4%.
Screening C(=N\Nc1nncc2ccccc12)/c1ccccc1 returned TRPV1 PAM -2, uPA surface inh -17%, TRPV1 ag 9, RORg inh -26% and VP16 counter -3%.
Screening CN(C)CCn1c(=S)[nH]c2ncccc2c1=O returned TRPV1 PAM -20, uPA surface inh 1%, TRPV1 ag 1, RORg inh -5% and VP16 counter -12%[10 µM].
For CCCCC(=O)NC(c1cccc([N+](=O)[O-])c1)c1ccc2cccnc2c1O (stereo not drawn) the results were uPA surface inh 5µM*.
Screening Cc1cccc(/C=C/C(=O)c2ccc([N+](=O)[O-])o2)c1 returned TRPV1 PAM 20, uPA surface inh 7.1µM* and TRPV1 ag inconclusive.
`Cc1cc(/C=N/NC(N)=S)c(C)n1-c1cccc(Cl)c1` gave TRPV1 PAM -1, uPA surface inh -4%, TRPV1 ag -3, RORg inh 2.8µM* and VP16 counter 10µM*.
Screening COC(=O)CSc1nc(C)c(C)c(C)c1C(N)=O returned TRPV1 PAM -1, uPA surface inh 0%, TRPV1 ag -2, RORg inh 2% and VP16 counter 4%[10 µM].
For COc1cccc2cc(-c3nnc(-c4ccccc4)o3)c(=O)oc12 the results were TRPV1 PAM 8, uPA surface inh -13%, TRPV1 ag 3, RORg inh 1.3µM* and VP16 counter inconclusive.
`COC(=O)c1cccnc1-n1c(=O)c2cccnc2n(Cc2cccc(C(F)(F)F)c2)c1=O` gave TRPV1 PAM -3, uPA surface inh 1%, TRPV1 ag 1, RORg inh 16% and VP16 counter -12%.
CC(C1CC2CCC1C2)n1c(-c2cccs2)n[nH]c1=S (stereo not drawn) was read as TRPV1 PAM -2, uPA surface inh 1%, TRPV1 ag 4, RORg inh 0.79µM* and VP16 counter inconclusive.
CC(=O)NC(c1cc(Cl)c2cccnc2c1O)C1CC1 (stereo not drawn) was read as TRPV1 PAM 1, uPA surface inh 4µM* and TRPV1 ag 1.
